Our source for the growth inhibition values is PubChem BioAssay (NCI).

The panel holds about 79,000 compounds, 15% with a hit somewhere; the sample as a whole holds those more often. Values without a mark were called inactive. Active and inactive are the calls of the source. Cut-off read from the data, not from the text of the source: active = growth inhibition above about 70%; inactive = the rest.

A short description of this test: NCI Yeast Anticancer Drug Screen. Data for the rad50 strain (AID 155).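 Note: 0% = growth of vehicle-only cultures of the same strain.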 The settings on record: S. cerevisiae rad50 strain growth inhibition; at 50.0 µM; hits give high values. On the procedure: Growth inhibition of yeast strains with defined genetic alterations is measured as a screen for potential anti-cancer activity. Selected strains with alterations in DNA damage repair or cell cycle control were exposed to compounds and growth inhibition was measured relative to vehicle treated controls. The strain used in this assay is rad50
`O=C(NCc1ccccc1)c1cccc([N+](=O)[O-])c1`: the growth inhibition was 5.05%.

`O=S(=O)(O)c1cccc2cccnc12`: the growth inhibition was 4.3%.

Turning to `CCOC(=O)C1(N)CCCCC1`, the growth inhibition was 10.3%.

As for `CCN(CC)CCN1CNC(=S)NC1`, the growth inhibition is 0.1%.

For `Cn1c2ccccc2c2nnc(NCCCCO)nc21`, the growth inhibition is 10.4%.

Regarding `CCOC(=O)/C(O)=C(\C=N\C(=S)Nc1ccc(Cl)c(Cl)c1)C(=O)OCC`, the growth inhibition was 43.6%.

For the compound `CCCOCc1cn[nH]n1`, the growth inhibition is -9.7%.

As for `Oc1cc2ccccc2c(-c2c(O)c(O)cc3ccccc23)c1O`, the growth inhibition was 89.5% (active).

With `COC1OC(CO)C(OC)C(O)C1O` (stereo not given), the growth inhibition is -5.6%.

On to `O=C(O)c1ccc(OCc2ccccc2)cc1`, for which the growth inhibition is 12.6%.

In the case of `Cc1ccnc(Nc2nc3ccccc3[nH]2)n1`, the growth inhibition is 7.1%.

Turning to `C[C@H](CCC[C@H](C)OS(=O)(=O)c1ccccc1)OS(=O)(=O)c1ccccc1`, the growth inhibition is 9.3%.

As to `C/C(O)=C(/C=N/C(=S)Nc1ccccc1)C(=O)Nc1ccccc1C`, the growth inhibition was 25.9%.

Take `CCC(=O)C1C(=O)c2ccccc2C1=O`: the growth inhibition was 20.9%.

On to `COc1c(CNC(=O)CCl)cc2[nH]c(C)cc2c1CNC(=O)CCl`, for which the growth inhibition was 4.9%.

As to `c1ccc(-c2ccc3ccccc3c2)cc1`, the growth inhibition was 7.35%.

As for `COc1cc(OC)c(NC(=O)C(Sc2nc(C)cc(C)c2C#N)c2ccccc2)cc1Cl` (stereo not given), the growth inhibition was -6.3%.

Consider `CCCCc1ccc2nc(NC(=O)OC)[nH]c2c1`, for which the growth inhibition is -4.25%.

Take `O=C(OCC1CCCO1)c1ccc([N+](=O)[O-])cc1` (stereo not given): the growth inhibition was 2.05%.

Regarding `CCOc1ccc2c(c1)c(C)cc(C)[n+]2CC`, the growth inhibition was 4.45%.

On to `CC(CC(CCC(=O)O)(c1ccccc1)c1ccccc1)N(C)C` (stereo not given), for which the growth inhibition is 19.6%.

Take `c1ccc(Oc2c3ccccc3nc3ccccc23)cc1`: the growth inhibition is 2.75%.

As for `CCC(=O)Oc1c(C)cc(O)c2ccccc12`, the growth inhibition is 8.95%.

On to `CC1(C)OC2C(CO)OC(n3ccc(=O)[nH]c3=O)C2O1` (stereo not given), for which the growth inhibition is 1.9%.

Take `CC(=O)C1C(=O)C(=O)N(c2cccc([N+](=O)[O-])c2)C1=O` (stereo not given): the growth inhibition was -40%.

Regarding `OCC1OC(n2ccc3c2ncn2ncnc32)C(O)C1O` (stereo not given), the growth inhibition is -20.7%.

Consider `N=C(N)c1nn(C2OC(CO)C(O)C2O)c2nc[nH]c(=O)c12` (stereo not given), for which the growth inhibition is 0.75%.

On to `O=Cc1c(O)c2ccccc2[nH]c1=O`, for which the growth inhibition was -0.95%.

For `CC(=O)OC/C(C)=C\CC(C)COC(C)=O` (stereo not given), the growth inhibition is -9.25%.

Turning to `Nc1ccccc1SC1CC(=O)N(c2ccc(Cl)c(Cl)c2)C1=O` (stereo not given), the growth inhibition was -2.05%.

In the case of `O=C(O)c1ccc([N+](=O)[O-])cc1S(=O)(=O)O`, the growth inhibition was -21.6%.

For the compound `CC(=O)Nc1ncc(S(=O)(=O)c2ccc([N+](=O)[O-])cc2)s1`, the growth inhibition is -28.1%.

Turning to `CC(=O)O[C@H]1CC[C@]2(C)C3=C(C(=O)C[C@H]2C1(C)C)[C@]1(C)CC[C@H]([C@H](C)CCC(=O)O)[C@@]1(C)CC3=O`, the growth inhibition was 42.8%.

Consider `CCOC(=O)c1c(C)[nH]c(C)c1C=O`, for which the growth inhibition was 16.6%.

With `C/C(=N\Nc1ccc([N+](=O)[O-])cc1[N+](=O)[O-])c1ccc(Br)cc1`, the growth inhibition was -8.7%.

As to `O=C(Nc1c(Cl)cc(Cl)cc1Cl)ON=C1CCCCC1`, the growth inhibition was 1.2%.

As for `CC(=O)c1cc(O)ccc1O`, the growth inhibition is -6.45%.

Turning to `Cc1cc2c3ccc(C)[n+](C)c3ccc2n1C`, the growth inhibition is -4.3%.

For the compound `CC(=O)NNC(=S)N/C=C/c1c(C)ccc([N+](=O)[O-])c1[N+](=O)[O-]`, the growth inhibition was -24.5%.

Take `CS(=O)(=O)c1ccc(/C=C\C(=O)O)cc1`: the growth inhibition is 19.6%.
